In PubChem BioAssay AID504321 (NMMLSC, 2011):
Values without a mark were called inactive.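 How the source made its calls: active means GFP response vs DMSO above 150% with enough events counted; inconclusive means fewer than 70 events counted for a yeast strain; inactive means the rest.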

Experiment: MEP2-GFP expression modulation in yeast, confirmation, flow cytometry, third cherry pick, S. cerevisiae (AID 504321);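 further: median per-cell GFP fluorescence by flow cytometry across all yeast cells; ratio of sample to DMSO median GFP so 100% equals the DMSO level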
Settings: S. cerevisiae MEP2-GFP strain, 3 h, at 10 µM, stronger effect = higher value

| SMILES | GFP response vs DMSO |
| --- | --- |
| C/C(O)=C(\C#N)C(=O)Nc1cc(Br)ccc1Br | 112% |
| CN(C)C(=O)Oc1ccnc2cc(Cl)ccc12 | 108% |
| CN1CCN(c2ncnc3ccc(Br)cc23)CC1 | 101% |
| CN(C)C(=O)Oc1ccc(Cl)c2cccnc12 | 110% |
| CCN1CCN(c2ncnc3ccc(Br)cc23)CC1 | 112% |
| Cc1ccc2c(c1N)C(=O)c1ccccc1C2=O | 103% |
